# Results taken from PubChem BioAssay (NCATS).
# Results filed as inconclusive are left out. A call without a number means that no potency is given here. Calls of active or inactive are those of the source. Calls follow the shape of the dose curve; as a rule, active = well fitted cell-killing curve with a large enough effect; inconclusive = small, poorly fitted or top-dose-only effect, or effect the other way; inactive = flat fitted curve, though single readings scatter.
# System: CAOV3
# Experiment: Primary qHTS to identify gynecologic anti-cancer compounds using libraries of approved drugs and bioactive compounds (AID 1345084); also: nearly all actives have a fitted effect of over 55% in size
# Conditions: Gynecologic cancer cell panel viability, ATPlite luminescence, 48 h; series mostly up to 57.5 µM
# Text: National Center for Advancing Translational Sciences [NCATS] Assay Overview: Chemotherapeutic drug responses vary from cancer to cancer and from patient to patient. These variations could be caused by a number of factors including patient genomic background, tumor mutations, tumor heterogeneity, and aspects of drug treatment. Chemotherapeutic drug resistance is also a common issue and can lead to ineffective treatment and patient death. Here we have profiled the cell killing effects of thousands of compounds to characterize the responses in three gynecological cancers, identify cancer-selective compounds, and understand the diversity of responses to these compounds from pan-cancer suppressors to single cell line selective compounds. In this assay, we screened a 7,914 compound drug library that included approved drug and bioactive compounds in six ovarian, three cervical, and […] placental cancer cell lines using the ATPlite assay for cell viability. […] The cervical cancer cell lines included HeLa, Ca Ski, and C-33 A. The placental cancer cell lines included JEG-3. HEK 293T cells were used as the control cell line to determine the selectivity index. ATPlite is a luminescence based assay reliant on the conversion of a luciferase substrate to light in the presence of ATP. As a cytotoxic compound will suppress growth and decrease the number of cells, the concentration of ATP will decrease, and less light signal will be detected in the well.
# Assay Protocol Summary: 1,000 cells in 4 uL of media were dispensed into white, solid bottom 1536-well plates using a Multidrop Combi (Thermo Scientific). The Assay plates were incubated for 16 hours at 37 C with 5% CO2 in assay plates, followed by the addition of 23 nL of DMSO or drug dissolved in DMSO. Each compound was assayed in five concentrations (0.092, 0.46, 2.3, 11.5, and 57.5 uM), using the automated Wako 1536 Pin Tool workstation and incubated at 37 C with 5% CO2 48 hours. 4 uL of ATPlite, the ATP monitoring reagent, was then added to the each well of the assay plates using the Multidrop Combi reagent dispenser followed by incubation for 15 minutes at room temperature. The resulting luminescence was measured using the ViewLux plate reader.
# Potency is read from the fitted curve at half-maximal effect.
row,Structure (SMILES),Potency
1,CO[C@H]1C[C@@H]2CC[C@@H](C)[C@@](O)(O2)C(=O)C(=O)N2CCCC[C@H]2C(=O)O[C@H]([C@H](C)C[C@@H]2CC[C@@H](OC(=O)C(C)(CO)CO)[C@H](OC)C2)CC(=O)[C@H](C)/C=C(\C)[C@@H](O)[C@@H](OC)C(=O)[C@H](C)C[C@H](C)/C=C/C=C/C=C/1C,inactive
2,CC(=O)Nc1ccc(NC(=S)NC(=O)c2ccc(C(C)(C)C)cc2)cc1,inactive
3,O=C(OCc1ccccc1)c1ccc(O)cc1,inactive
4,O=C(O)Cc1cc(I)c(Oc2ccc(O)c(I)c2)c(I)c1,inactive
5,C/C(=C\C(=O)OCCCCCCCCC(=O)O)C[C@@H]1OC[C@H](C[C@@H]2O[C@H]2[C@@H](C)[C@H](C)O)[C@@H](O)[C@H]1O,inactive
6,Nc1ccc(N=Nc2ccccc2)c(N)n1,inactive
7,C=C1CC[C@H](O)CC1=C/C=C1\CCC[C@]2(C)[C@@H]([C@H](C)/C=C/[C@H](C)C(C)C)CC[C@@H]12,inactive
8,C[C@]12CC[C@@H]3c4ccc(OC(=O)c5ccccc5)cc4CC[C@H]3[C@@H]1CC[C@@H]2O,inactive
9,CCN(CC)CCOCCOC(=O)C(CC)(CC)c1ccccc1,inactive
10,O=C(O)CCC(=O)c1ccc(-c2ccccc2)cc1,inactive
11,CC1CC(OC(=O)C(O)c2ccccc2)CC(C)(C)C1 (configuration not stated),inactive
12,COc1ccc(C[C@H](C)NC[C@@H](O)c2ccc(O)c(NC=O)c2)cc1,inactive
13,CC(C)(C)c1ccc(CN2CCN(C(c3ccccc3)c3ccc(Cl)cc3)CC2)cc1 (configuration not stated),inactive
14,CN(C)CCCSc1ccccc1NC(=O)/C=C/c1ccccc1,inactive
15,O=C1c2ccccc2C(=O)c2c1ccc(O)c2O,inactive
16,C=C1[C@H](CO)[C@@H](O)C[C@@H]1n1cnc2c(=O)[nH]c(N)nc21,inactive
17,C[C@H]1O[C@@H](O[C@H]2[C@@H](O)C[C@H](O[C@H]3[C@@H](O)C[C@H](O[C@H]4CC[C@@]5(C)[C@H](CC[C@@H]6[C@@H]5C[C@@H](O)[C@]5(C)[C@@H](C7=CC(=O)OC7)CC[C@]65O)C4)O[C@@H]3C)O[C@@H]2C)C[C@H](O)[C@@H]1O,282 nM (active)
